Only some compounds are listed: those with a hit (about 3.9% of all), similar ones and a draw of the others.
CR mimetic SO: reduction of superoxide in aged yeast, primary screen, HTS; superoxide response (% of plate mean), % at 10 µM; AID 2690, 2010; S. cerevisiae aged cells, superoxide DHE fluorescence; hits give low values; 0.18% of 330,000 active;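 active = superoxide response under a set limit, about three screen SD below normal, cut at about 65% in these data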;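 note: yeast aged for seven days with compound at 30 °C before DHE staining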
PLC-beta3 inh: human PLC-beta3 inhibitors, primary screen, biochemical, fluorescence; Purified PLC-beta3, fluorogenic substrate; inhibition, % at 12.2 µM; 0.18% of 370,000 active; AID 720704, 2013; in the data active = inhibition above about 11%
sPLA2-III inh: human group III sPLA2 inhibitors, primary screen, biochemical, QFRET, BODIPY PC-A2 liposome substrate; QFRET BODIPY PC-A2 liposome hydrolysis, fluorescence; inhibition, % at 12.2 µM; 0.56% of 370,000 active; Group 3 secretory phospholipase A2 (Homo sapiens), Q9NZ20;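 active = inhibition above mean plus 3 SD of compounds lying within the high and low control bounds, cut at about 19% in these data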
HIF act: HIF pathway transcriptional activators, primary screen, cell-based, U2OS HRE-luciferase, luminescence. 0.32% of 300,000 active. U2OS HRE-luciferase reporter; normalized: DMSO 0%, desferrioxamine 100%. activation, % at 7.5 µM (by protocol);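 active = mean activation of at least 10% of the iron chelator positive control signal, with at least half of replicates also reaching 10%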
AHR activator: AHR activators, primary screen, cell-based, luminescence, luciferase reporter, human | Aryl hydrocarbon receptor (Homo sapiens), P35869 | AHR-responsive luciferase reporter cells | activation, % at 5 µM | 2.5% of 320,000 active; in the data active = activation above about 47%
PLC-gamma1 inh: PLC-gamma1 enzyme inhibitors, primary screen, biochemical, fluorescence, purified enzyme; inhibition, % at 12.2 µM; fluorogenic substrate; 1-phosphatidylinositol 4,5-bisphosphate phosphodiesterase gamma-1 (Homo sapiens), P19174; 0.84% of 370,000 active; in the data active = inhibition above about 9.5%
Hits are given with their value.

How did Cc1c(C(=O)NCC(c2ccco2)N(C)C)oc2c(Cl)cccc12 (configuration not stated) do in these assays?
CR mimetic SO: inactive; PLC-beta3 inh: inactive; sPLA2-III inh: inactive; HIF act: inactive; AHR activator: 48; PLC-gamma1 inh: inactive

How did CCOc1ccccc1C(C(=O)NC1CCCCC1)N(C(=O)c1csnn1)C1CC1 (configuration not stated) do in these assays?
CR mimetic SO: inactive; PLC-beta3 inh: inactive; sPLA2-III inh: inactive; HIF act: inactive; AHR activator: inactive; PLC-gamma1 inh: inactive

What do the screens show for `CC(C)Cn1c(N)c(C(=O)COC(=O)c2nccnc2N)c(=O)n(C)c1=O`?
CR mimetic SO: inactive; PLC-beta3 inh: inactive; sPLA2-III inh: inactive; AHR activator: inactive; PLC-gamma1 inh: inactive

How did Cc1nn(-c2ccccc2)c2sc(C(=O)NNC(=O)COc3cccc4ccccc34)cc12 do in these assays?
CR mimetic SO: inactive; PLC-beta3 inh: inactive; sPLA2-III inh: inactive; HIF act: inactive; AHR activator: inactive; PLC-gamma1 inh: inactive

How did CCn1cc(C(=O)NCC(OC)OC)c(=O)c2cc(S(=O)(=O)N3CCC(C)CC3)ccc21 do in these assays?
CR mimetic SO: inactive; PLC-beta3 inh: inactive; sPLA2-III inh: inactive; HIF act: 29.7; AHR activator: inactive; PLC-gamma1 inh: inactive

What do the screens show for `CC(C)(C)OC(=O)NC1CCN(c2nc(-c3ccc(Br)cc3)cs2)CC1`?
PLC-beta3 inh: inactive; sPLA2-III inh: inactive; PLC-gamma1 inh: inactive

Results for O=C(CN1C(=O)c2cccc3cccc1c23)Nc1cccnc1 ?
CR mimetic SO: inactive; PLC-beta3 inh: inactive; sPLA2-III inh: inactive; HIF act: inactive; AHR activator: 53.8; PLC-gamma1 inh: inactive

How did Oc1ccccc1-c1n[nH]c(-c2ccccc2O)n1 do in these assays?
PLC-beta3 inh: inactive; sPLA2-III inh: inactive; PLC-gamma1 inh: inactive

Results for Cc1c(CN(C)C)c2c(n1C)C(=O)c1ccc(Br)cc1-2 ?
CR mimetic SO: inactive; PLC-beta3 inh: inactive; sPLA2-III inh: inactive; HIF act: inactive; AHR activator: 70.8; PLC-gamma1 inh: inactive

How did Cc1cc2nc(-c3cccnc3SCC(=O)NC3CC3)[nH]c2cc1C do in these assays?
CR mimetic SO: inactive; PLC-beta3 inh: inactive; sPLA2-III inh: inactive; HIF act: inactive; AHR activator: 55; PLC-gamma1 inh: inactive

Results for Cc1noc(C)c1NC(=O)Nc1ccc2c(c1)C(=O)N([C@@H](C)CO)C[C@@H](C)[C@H](CN(C)S(=O)(=O)c1ccc(F)cc1)OCCCC[C@H](C)O2 ?
PLC-beta3 inh: inactive; sPLA2-III inh: inactive; PLC-gamma1 inh: inactive

What do the screens show for `COc1ccc2oc(=N)c(C(=O)Nc3ccc(Cl)cc3)cc2c1`?
CR mimetic SO: inactive; PLC-beta3 inh: inactive; sPLA2-III inh: inactive; HIF act: inactive; AHR activator: inactive; PLC-gamma1 inh: inactive

Results for CC(OC(=O)c1cccc([N+](=O)[O-])c1)C(=O)NCc1ccc2c(c1)OCO2 (configuration not stated) ?
CR mimetic SO: inactive; PLC-beta3 inh: inactive; sPLA2-III inh: inactive; HIF act: inactive; AHR activator: inactive; PLC-gamma1 inh: inactive

Results for NC(=O)c1oc2ccccc2c1NC(=O)c1ccco1 ?
CR mimetic SO: inactive; PLC-beta3 inh: inactive; sPLA2-III inh: inactive; AHR activator: 47.2; PLC-gamma1 inh: inactive

Results for O=c1[nH]c(CS(=O)(=O)c2ccccc2)nc2ccccc12 ?
CR mimetic SO: inactive; PLC-beta3 inh: inactive; sPLA2-III inh: inactive; HIF act: inactive; AHR activator: 74; PLC-gamma1 inh: inactive

Results for COc1cccc(C(=O)Nc2ccc(C(F)(F)F)n(C)c2=O)c1 ?
CR mimetic SO: inactive; PLC-beta3 inh: inactive; sPLA2-III inh: inactive; HIF act: inactive; AHR activator: 55.8; PLC-gamma1 inh: inactive

Results for COCCn1c(=NC(=O)CCS(=O)(=O)c2ccccc2)sc2c(OC)ccc(OC)c21 ?
CR mimetic SO: inactive; PLC-beta3 inh: inactive; sPLA2-III inh: inactive; HIF act: inactive; AHR activator: 51; PLC-gamma1 inh: inactive

What do the screens show for `COc1ccc2c(c1)c1nnc(SCC(=O)NC3CC3)nc1n2C`?
CR mimetic SO: inactive; PLC-beta3 inh: inactive; sPLA2-III inh: inactive; HIF act: inactive; AHR activator: 72.0; PLC-gamma1 inh: inactive

How did C=C(C)COc1ccc(-c2n[nH]c(C)c2Oc2ccccc2OC)c(O)c1 do in these assays?
CR mimetic SO: inactive; PLC-beta3 inh: inactive; sPLA2-III inh: inactive; HIF act: inactive; AHR activator: inactive; PLC-gamma1 inh: inactive

How did N#Cc1c(Nc2ccccc2)sc(C(=O)C2CC2)c1N do in these assays?
CR mimetic SO: inactive; PLC-beta3 inh: inactive; sPLA2-III inh: inactive; HIF act: inactive; AHR activator: 49; PLC-gamma1 inh: inactive

How did COC(=O)[C@]12C[C@H](CC(=O)NCCCCc3ccccc3)C(=O)N(Cc3ccco3)C1=C[C@H](C(C)(C)C)O[C@@H]2C do in these assays?
PLC-beta3 inh: inactive; sPLA2-III inh: inactive; PLC-gamma1 inh: inactive

Results for O=C1C=C(NCc2ccccc2)CCC1 ?
CR mimetic SO: inactive; PLC-beta3 inh: inactive; sPLA2-III inh: inactive; HIF act: inactive; AHR activator: inactive; PLC-gamma1 inh: inactive

What do the screens show for `C/C(=N\Nc1nc(-c2ccccc2O)nc2ccccc12)c1ccccc1`?
CR mimetic SO: inactive; PLC-beta3 inh: inactive; sPLA2-III inh: inactive; HIF act: inactive; AHR activator: 53; PLC-gamma1 inh: inactive

What do the screens show for `CCCCNC(=O)C1(C)CCCCN1C(=O)c1ccc2sccc2c1` (configuration not stated)?
PLC-beta3 inh: inactive; sPLA2-III inh: inactive; PLC-gamma1 inh: inactive

Results for CC(C)=CCOc1c2ccoc2cc2oc(=O)ccc12 ?
CR mimetic SO: inactive; PLC-beta3 inh: inactive; sPLA2-III inh: inactive; HIF act: inactive; AHR activator: 51; PLC-gamma1 inh: inactive

What do the screens show for `COc1ccccc1NC(=O)CCCn1c(=S)[nH]c2ccccc2c1=O`?
CR mimetic SO: inactive; PLC-beta3 inh: inactive; sPLA2-III inh: inactive; HIF act: inactive; AHR activator: 47.8; PLC-gamma1 inh: inactive

How did Cc1ccc2c(c1)[C@H]1[C@H](CO2)[C@H](c2ccccc2)[C@]2(C)C(=O)N(CC3CCCO3)CC(=O)N12 (some centres not stated) do in these assays?
CR mimetic SO: inactive; PLC-beta3 inh: inactive; sPLA2-III inh: inactive; AHR activator: inactive; PLC-gamma1 inh: inactive

How did CC(=NCCc1c(C)[nH]c2ccc(OCc3ccccc3)cc12)C1=C(O)CC(c2ccccc2)CC1=O (configuration not stated) do in these assays?
CR mimetic SO: inactive; PLC-beta3 inh: inactive; sPLA2-III inh: inactive; HIF act: inactive; AHR activator: 77; PLC-gamma1 inh: inactive

How did Cc1ccc(S(=O)(=O)c2nnn3c2nc(NC2CCN(Cc4ccccc4)CC2)c2ccccc23)cc1C do in these assays?
CR mimetic SO: inactive; HIF act: inactive; AHR activator: inactive

Results for CCOc1ccc2c(c1)c1nnc(SCC3CCCO3)nc1n2C (configuration not stated) ?
CR mimetic SO: inactive; PLC-beta3 inh: inactive; sPLA2-III inh: inactive; HIF act: 93.1; AHR activator: inactive; PLC-gamma1 inh: inactive

Results for Fc1ccc(-n2nnc(-c3ccnc4ccccc34)n2)cc1 ?
CR mimetic SO: inactive; PLC-beta3 inh: inactive; sPLA2-III inh: inactive; HIF act: inactive; AHR activator: 54; PLC-gamma1 inh: inactive
